Source: PubChem BioAssay

assay: growth modulation of vineyard yeast isolate – strain RM11-1a, OD600, basal, 24 h, primary screen (AID 1177);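 also: cultures grown under basal conditions with no added stressor; test concentration not given here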; settings: S. cerevisiae RM11-1a growth, OD600, 24 h; higher = more signal, called active from +8 up or from −8 down

z-score, inactive:
C[C@@H]1NC(=O)[C@@H](C)COC(=O)[C@H](C)NC(=O)[C@@H](C)COC1=O -1.09, C[n+]1ccc(-c2ccc(CO)cc2)cc1 -0.142, O=C1C[C@@H](O)[C@@H](O)[C@@H]2[C@@H]3C(=O)N(C[C@@H]4CCCO4)C(=O)[C@@H]3CC[C@H]12 0.739, CCN1C(=O)[C@@H]2[C@H]3C(=CC[C@@H]2C1=O)C1(OCCCO1)[C@H]1O[C@H]1[C@H]3O 1.15, COC(=O)C=CCCc1coc(C=CCNC(=O)OC)n1 0.237, COC(=O)CC=C[C@@H](C)[C@@H](C=NO[C@@H](C)c1cn([C@H](CO)Cc2ccccc2)nn1)NS(=O)(=O)c1ccc(C)cc1 -2.06, O=C(NN=C1C[C@@H](O)[C@@H](O)[C@@H]2[C@@H]3C(=O)N(C[C@@H]4CCCO4)C(=O)[C@@H]3CC[C@@H]12)OCc1ccccc1 -1.49, CCOC(=O)C1=NO[C@@]2(C=C(Br)C3(OCCCO3)[C@H]3O[C@H]32)C1 0.227, COCCNC(=O)OCC1CCCC2(CC(OC(=O)NCc3ccc4c(c3)OCO4)CC(CCC(=O)N[C@@H](C)C(=O)OC)O2)O1 (stereo partly specified) 0.715, COc1ccc(COC(=O)NN=C2C[C@@H](O)[C@@H](O)[C@@H]3[C@@H]4C(=O)N(c5ccc(F)cc5F)C(=O)[C@@H]4CC[C@H]23)cc1 -0.461, CC(CCN1CCCc2nc(C)c(C)cc21)=NOC(C)CN1CCCCc2nc(C)c(C)cc21 (stereo unspecified) 1.02, COC(=O)CC=C[C@@H](C)[C@@H](C=NOCC[C@@H]1C=C[C@H](OC(C)=O)[C@@H](COC(C)=O)O1)OC 0.47, CC(CCN1CCCCc2nc(C)c(C)cc21)=NOC[C@@H](O)COCc1ccco1 0.0681, CCOC(=O)[C@H](Cc1ccccc1)NC(=O)CCC1CC(OC(=O)NCc2cccc3ccccc23)CC2(CCCC(COC(=O)NCc3cccc(C(F)(F)F)c3)O2)O1 (stereo partly specified) 0.473, CCOC(=O)[C@H](CC(C)C)NC(=O)CCC1CC(OC(=O)NCCc2ccc(F)cc2)CC2(CCCC(COC(=O)NCCOc3ccccc3)O2)O1 (stereo partly specified) 0.446, COC(=O)[C@H]1[C@@H](O)[C@@]2(O)c3ccccc3O[C@@]2(c2ccccc2)[C@@H]1c1ccccc1 0.653, C#CCCCON=C1C[C@@H](O)[C@@H](O)[C@@H]2[C@@H]3C(=O)N(C(C)(C)C)C(=O)[C@@H]3CC[C@H]12 -0.311, CO[C@@H]1C=CCC(=O)N[C@@H](C)C(=O)OC[C@@H](OC)[C@H](C)CCCC(=O)OC[C@H]1C -0.935, CON=C[C@@H](C)[C@H](OCc1ccccc1)C(C)C -0.919, Cc1ccc(S(=O)(=O)n2c3ccccc3c3nnc(C(=O)c4ccccc4)nc32)cc1 0.151, CC(C)CON=C1C[C@@H](O)[C@@H](O)[C@@H]2[C@@H]3C(=O)N(C4CCCCC4)C(=O)[C@@H]3CC[C@H]12 -0.207, CO[C@@H]1COC(=O)CC=C[C@@H](C)[C@H](OC)COC(=O)[C@@H](C)COC(=O)CC=C[C@H]1C 0.401, COC(=O)CC=C[C@@H](C)[C@@H](C=NO[C@@H](C)c1cn([C@H](CO)Cc2ccccc2)nn1)OC -2.71, COC(=O)CC=C[C@@H](C)[C@@H](C=NOC[C@@H](O)[C@H]1O[C@@H]2OC(C)(C)O[C@@H]2[C@H]1O)NS(=O)(=O)c1ccc(C)cc1 0.0095, COc1ccc(O[C@H]2C=C[C@@H](c3ccccc3)O[C@@H]2COC(=O)CCC(C)=NOC(C)CN2CCCc3nc(C)c(C)cc32)cc1 (stereo partly specified) 1.37, CCOC(=O)NN=C1C[C@@H](O)[C@@H](O)[C@@H]2[C@@H]3C(=O)N(Cc4ccc5c(c4)OCO5)C(=O)[C@@H]3CC[C@H]12 0.169, CC(C)=NO[C@H](C)c1cn([C@H](CO)Cc2ccccc2)nn1 -0.493, CCOC(=O)[C@H](CC(C)C)NC(=O)CCC1CC(OC(=O)NCc2cccc3ccccc23)CC2(CCCC(COC(=O)NCCOc3ccccc3)O2)O1 (stereo partly specified) -0.879, CC(C)[C@@H](OCc1ccccc1)[C@H](C)C=NOC[C@@H](O)COCc1ccco1 -1.12, CCOC(=O)[C@H](CC(C)C)NC(=O)CCC1CC(OC(=O)NCc2cccc3ccccc23)CC2(CCCC(COC(=O)NCCOC)O2)O1 (stereo partly specified) -1.73, CON=C1[C@H]2CCn3c(=O)n(-c4ccccc4)c(=O)n3[C@H]2[C@H](O)[C@@H]2O[C@H]12 -2.21, CO[C@@H]1COC(=O)CC=C[C@@H](C)[C@@H]2C=C[C@H](O)[C@@H](COC(=O)CC=C[C@H]1C)O2 -0.72, COC(=O)[C@@H]1CC[C@H](C)[C@@H](c2ccc(C)cc2)N1C(=O)c1ccc(C=NOCC[C@@H]2C=C[C@H](OC(C)=O)[C@@H](COC(C)=O)O2)cc1 1.98, CCOC(=O)CCN1C(=O)[C@H]2[C@H]3[C@H](O)[C@H](O)CC(=NOCc4ccccc4)[C@H]3CC[C@H]2C1=O 0.632, CCOC(=O)NN=C1C[C@@H](O)[C@@H](O)[C@@H]2[C@@H]3C(=O)N(c4cccc(Oc5ccccc5)c4)C(=O)[C@@H]3CC[C@H]12 -1.39, COC(=O)CC=C[C@@H](C)[C@@H](C=NOC(C)CN1CCCc2nc(C)c(C)cc21)OC (stereo partly specified) -0.151
